Results reported in PubChem BioAssay.
Inconclusive results are not listed. The source made the active and inactive calls. Unless noted, no cut-off is given here; in the data, nearly all actives have AC50 up to about 30 µM.

Experiment: growth inhibition of DIPG glioma cells, dose response, cell-based, SU-DIPG-IV, MIPE4.0, CellTiter-Glo, qHTS (AID 1347063);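 note: compound exposure lasted 48 hours before the viability readout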
Conditions: SU-DIPG-IV viability, CellTiter-Glo ATP luminescence

Row | SMILES | AC50 | outcome
1 | COc1ccc(-c2cc3nccn3c(Nc3ncccc3C(N)=O)n2)cc1OC | 3.32 µM (active) | 
2 | CNC(=O)c1cc(COc2nnc(Nc3ccc(Cl)cc3)c3ccoc23)ccn1 | 20.9 µM (active) | 
3 | Nc1ccn([C@@H]2O[C@H](CO)[C@@H](O)C2(F)F)c(=O)n1 | 0.526 µM (active) | 
4 | N#C/C(=C1/Nc2ccccc2S1)c1ccnc(OCc2ccc(CN3CCOCC3)cc2)n1 | 0.0209 µM (active) | 
5 | CC(C)=CCC/C(C)=C/CC/C(C)=C/CSc1ccccc1C(=O)O | 0.526 µM (active) | 
6 | O=C1[C@H](Cc2ccc(O)cc2)N2C(=O)CCN(C(=O)NCc3ccccc3)[C@H]2CN1Cc1cccc2ccccc12 | 3.72 µM (active) | 
7 | CC[C@@H]([C@H](C)O)n1ncn(-c2ccc(N3CCN(c4ccc(OCC5CO[C@@](Cn6cncn6)(c6ccc(F)cc6F)C5)cc4)CC3)cc2)c1=O (stereo not given in full) | 14.8 µM (active) | 
8 | COc1cc2ncnc(Nc3cccc(Cl)c3)c2cc1OC | 18.7 µM (active) | 
9 | N#Cc1ccc(COC[C@H]2O[C@@H](n3c(NCc4ccc(Cl)c(Cl)c4)nc4c(N)ncnc43)[C@H](O)[C@@H]2O)cc1 | 2.35 µM (active) | 
10 | CC(=O)Oc1cc2c(s1)CCN(C(C(=O)C1CC1)c1ccccc1F)C2 (stereo not given) | 16.6 µM (active) | 
11 | OCCn1cc(-c2ccc3c(c2)CC/C3=N\O)c(-c2ccncc2)n1 |  | inactive
12 | CN1c2ccccc2C(=O)N2CCc3c([nH]c4ccccc34)C21 (stereo not given) |  | inactive
13 | CC[C@H](CC#N)OC(=O)N[C@@H](C)c1cccc(NC(=O)Nc2ccc(-c3cnco3)c(OC)c2)c1 | 1.32 µM (active) | 
14 | CNc1nccc(-c2cccnc2Oc2cc(C(=O)Nc3cccc(C(F)(F)F)c3)ccc2C)n1 | 13.2 µM (active) | 
15 | CCC(=C/[C@H](C)C/C=C/C(C)=C/[C@@H](C)C(=O)[C@@H](C)[C@H](O)[C@@H](C)C/C(C)=C/C(=O)O)/C=C/[C@@H]1OC(=O)C=C[C@@H]1C | 0.0139 µM (active) | 
16 | O=c1ccn([C@@H]2O[C@H](CO)[C@@H](O)[C@@H]2F)c(=O)[nH]1 |  | inactive
17 | Clc1ccc2ncc(-c3cccc(NC4CNC4)n3)n2c1 | 26.4 µM (active) | 
18 | O=C1NC(=O)[C@@H](c2cn3c4c(cccc24)CCC3)[C@@H]1c1c[nH]c2ccccc12 | 13.2 µM (active) | 
19 | CCNC(=O)Nc1ccc(-c2nc3c(c(N4CCOC[C@@H]4C)n2)CCN(C2COC2)C3)cc1 | 0.332 µM (active) | 
20 | CN(C)CC(=O)N1CCC(c2ccc(NC(=O)c3ncc(C#N)[nH]3)c(C3=CCCCC3)c2)CC1 | 20.9 µM (active) | 
21 | Nc1cccc(-c2cc3c(Oc4cccc(O)c4)ncnc3[nH]2)c1 | 11.8 µM (active) | 
22 | CNc1nc(Nc2ccc(C(=O)N3CCOCC3)cc2OC)ncc1Cl |  | inactive
23 | O=C(Nc1nc2cccc(-c3ccc(CN4CCS(=O)(=O)CC4)cc3)n2n1)C1CC1 | 29.6 µM (active) | 
24 | O=C(CCCCCCC(=O)Nc1ccc([C@H]2O[C@@H](CSc3nc(-c4ccccc4)c(-c4ccccc4)o3)C[C@@H](c3ccc(CO)cc3)O2)cc1)NO | 13.2 µM (active) | 
25 | CC(C)(O)CC(=O)NCCn1ccc2ncnc(Nc3ccc(Oc4cccc(C(F)(F)F)c4)c(Cl)c3)c21 | 26.4 µM (active) | 
26 | CO[C@@H]1[C@@H](O)[C@H](O)[C@@H](n2c3c(Cl)cccc3c3c4c(c5c6cccc(Cl)c6[nH]c5c32)C(=O)NC4=O)O[C@H]1CO | 0.209 µM (active) | 
27 | CNC(=O)c1cc(Oc2ccc(NC(=O)Nc3ccc(Cl)c(C(F)(F)F)c3)c(F)c2)ccn1 | 13.2 µM (active) | 
28 | CS(=O)(=O)N1CCc2c(-c3cnc(N)nc3)nc(N3CCOCC3)nc21 | 0.148 µM (active) | 

Experiment: growth inhibition of DIPG glioma cells, dose response, cell-based, SU-DIPG-XIII, MIPE5.0, CellTiter-Glo, qHTS (AID 1347064; cut-off not given, nearly all actives have AC50 up to about 23 µM;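 for AC50: cells exposed to compound for 48 hours before the viability read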)
Conditions: SU-DIPG-XIII viability, CellTiter-Glo ATP luminescence

Row | SMILES | AC50 | outcome
29 | COc1ccc(-c2cc3nccn3c(Nc3ncccc3C(N)=O)n2)cc1OC | 4.68 µM (active) | 
30 | CCn1c(=O)c(-c2ccn[nH]2)cc2c(C)nc(N)nc21 | 5.9 µM (active) | 
31 | CC(C)n1ncnc1-c1cn2c(n1)-c1ccc(O[C@@H](C)C(N)=O)cc1OCC2 | 1.05 µM (active) | 
32 | N#C/C(=C1/Nc2ccccc2S1)c1ccnc(OCc2ccc(CN3CCOCC3)cc2)n1 | 14.8 µM (active) | 
33 | Cc1cc(-c2nc3cc(F)ccc3s2)ccc1NC(=O)[C@@H](N)CCCCN | 20.9 µM (active) | 
34 | O=C(Nc1ccc(OC(F)(F)Cl)cc1)c1cnc(N2CC[C@@H](O)C2)c(-c2ccn[nH]2)c1 |  | inactive
35 | CNc1nccc(-c2cccnc2Oc2cc(C(=O)Nc3cccc(C(F)(F)F)c3)ccc2C)n1 | 5.9 µM (active) | 
36 | Cc1nc([C@](C)(O)CO)sc1-c1cnc(N)c(O[C@H](C)c2cc(F)ccc2-n2nccn2)c1 | 1.48 µM (active) | 
37 | COC1=C2C[C@H](C)C[C@H](OC)[C@H](O)[C@@H](C)/C=C(/C)[C@H](OC(N)=O)[C@@H](OC)/C=C\C=C(\C)C(=O)NC(=CC1=O)C2=O | 0.118 µM (active) | 
38 | Nc1cccc(-c2cc3c(Oc4cccc(O)c4)ncnc3[nH]2)c1 | 4.68 µM (active) | 
39 | Cc1ccc(C(=O)OCc2ccc([C@@H](CN)C(=O)Nc3ccc4cnccc4c3)cc2)c(C)c1 | 14.4 µM (active) | 
40 | O=C(O)/C(S)=C/c1ccc(I)cc1 |  | inactive
41 | CNc1nc(Nc2ccc(C(=O)N3CCOCC3)cc2OC)ncc1Cl |  | inactive
42 | Cc1cc(O)c(-c2ccc([C@@H](C)CN)cc2)c2c1[nH]c(=O)c1sccc12 | 0.148 µM (active) | 
43 | C[C@@H]1Cc2c([nH]c3ccccc23)[C@@H](c2c(F)cc(/C=C/C(=O)O)cc2F)N1CC(C)(C)F |  | inactive
44 | Nc1ncc(C(=O)NC2CN(C(=O)C3CC3)C2)c2ccc(-c3cccc(F)c3)nc12 |  | inactive
45 | CS(=O)(=O)N1CCc2c(-c3cnc(N)nc3)nc(N3CCOCC3)nc21 | 1.18 µM (active) | 
